Measurements from PubChem BioAssay (NCI).
About 83,000 compounds went through this panel and 20% of them were active in at least one assay; those are over-represented in the sample as a whole.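 48-hour exposure, single concentration, 96-well plates; percent growth endpoint where 0 means no net growth. Active: below 10.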 Activity calls are given as the source filed them.

Each compound was assayed on HCC-2998 colon (assay: NCI-60 one-dose screen, 48 h (100 = growth as untreated, 0 = no growth, -100 = all killed)). Conditions: 10 µM.
Protocol: Growth inhibition of the HCC-2998 human tumor cell line is measured as a screen for anti-cancer activity. Cells are grown in 96 well plates and exposed to the test compound for 48 hours. Compounds are tested at a single concentration, which is 10^-5 M for most compounds. The reported endpoint is percent growth (GI% or GIPRCNT), where numbers from 0 - 100% represent growth inhibition, and numbers from -100% - 0 represent cell death. For example, a value of 40 represents 60% growth inhibition. A value of 0 means no net growth occurred over the course of the experiment. A value of -40 indicates 40% of cells at the beginning of the experiment died by the end of the experiment. A value of -100 means all cells are dead at the end of the experiment.
NCI-60 Human Tumor Cell Lines Screen was performed using the standard one-dose NCI protocol, which is described in more detail at https://dtp.cancer.gov/discovery_development/nci-60/default.htm.
Compounds with GIPRCNT values below 10 were considered active. Activity score was based on GIPRCNT using the following formula: […]
Score is 0 for GIPRCNT values of 100 or above, 50 for GIPRCNT values of 0, and 100 for GIPRCNT values of -100.
For `O=C(Cc1ccc2c(c1)CN(C1CCC(=O)NC1=O)C2=O)NCCc1ccccc1` (stereo not given), the growth was -11.4% (active). For `COc1ccc(-c2ccc(/C=N/NC(=O)c3[nH]c4ccc(Br)cc4c3-c3ccccc3)s2)cc1`, the growth was 112% (inactive). For `CC1(c2ccccc2)NC(=O)N(CC(=O)Nc2ccc(C(=O)/C=C/C=C/c3ccccc3)cc2)C1=O` (stereo not given), the growth was 87.2% (inactive). `O=C(Nc1ccc(OCC(=O)c2ccccc2)cc1)Nc1ccc(Cl)c(C(F)(F)F)c1` was tested, and the growth was 28.6% (inactive). `O=c1cc(-c2ccccc2)oc2cc(OCCCCNCc3ccccc3)cc(O)c12` was tested, and the growth was -96.7% (active). In the case of `Cc1ccc(-c2cc(-c3cc4ccccc4nc3Cl)[nH]c(=S)n2)cc1`, the growth is reported as 77.3% (inactive). For `O=C(Nc1cccc([N+](=O)[O-])c1)Nc1cccc([N+](=O)[O-])c1`, the growth was 88% (inactive). `O=C1Nc2cc(Cl)ccc2/C1=C/c1ccc(OCc2ccc(Br)cc2F)cc1` was tested, and the growth was 19.5% (inactive). With `O=C1Nc2ccc(Cl)cc2/C1=C/c1ccc(OCc2ccccn2)cc1` the growth was 105% (inactive). With `Cc1ccc(S(=O)(=O)c2nc(-c3ccccc3)oc2S(=O)(=O)CC(=O)N2CCCC2)cc1` the growth was -91.1% (active). For `O=C(c1ccc(-n2c(=O)[nH]c3ccccc3c2=O)cc1)N1CCOCC1`, the growth was 116% (inactive). In the case of `CCCCSc1nc(Nc2ccc(/C(C)=N/NC(N)=S)cc2)c(C#N)c(-c2ccc(OC)cc2)n1`, the growth is reported as 94.5% (inactive). With `CCOC(=O)c1c(CSc2ccccc2)n(C)c2cc(CN(C)C)c(O)c(CN(C)C)c12` the growth was 12.1% (inactive). In the case of `CNC(=O)c1cc(-c2ccc(NC(=O)Nc3ccc(C)cc3)cc2)nc2cccnc12`, the growth is reported as 121% (inactive). For `O=C(CSc1nnc(-c2c[nH]c3ccccc23)n1-c1ccccc1)c1ccc(Cl)cc1`, the growth was 78.1% (inactive). For `CC(C)(C)c1ccc(NCc2cn(-c3ccc(C(=O)O)cc3)nc2-c2ccc(C#N)cc2)cc1`, the growth was -66.6% (active). With `O=C1Nc2ccc(F)cc2/C1=C/c1cccc(OCc2ccccn2)c1` the growth was 74.1% (inactive). `CN(C)c1ccc(/C=C/c2nc3ccccc3c(=O)n2CC(=O)Nc2ccccc2)cc1` was tested, and the growth was 58.2% (inactive). For `CN(C)c1nc(NCCNS(=O)(=O)c2ccc(C(=O)/C=C/c3ccccc3)cc2)nc(Nc2ccc(F)cc2)n1`, the growth was -75.7% (active). For `NS(=O)(=O)c1ccc(NC(=O)CSc2ccc(-c3ccc(Cl)cc3)nn2)c(Br)c1`, the growth was 58.2% (inactive). For `CN(CCO)c1oc(-c2ccccc2)nc1[P+](c1ccccc1)(c1ccccc1)c1ccccc1`, the growth was 10.8% (inactive). For `COc1cc(NC(=O)c2cc(-c3ccc(F)cc3F)ccc2O)cc(OC)c1OC`, the growth was 63.9% (inactive). For `O=C(c1ccc([N+](=O)[O-])c([N+](=O)[O-])c1O)n1[nH]c(=O)c2ccccc2c1=O`, the growth was 106% (inactive). `O=C(N/C(=C1/OCCN1Cc1ccccc1)[P+](c1ccccc1)(c1ccccc1)c1ccccc1)c1ccccc1` was tested, and the growth was -10.8% (active). With `O=C(CSc1nnc(-c2c[nH]c3ccccc23)n1-c1ccccc1)Nc1ccc(C(=O)/C=C/c2ccc(Cl)cc2)cc1` the growth was 78% (inactive). For `O=C(NC(=S)N1CCN(c2ncnc3c2cnn3-c2ccccc2)CC1)c1ccc(Cl)cc1`, the growth was 82.6% (inactive). With `CN1CCN(c2ccc(C(=O)/C=C/c3cc(Br)ccc3F)cc2)CC1` the growth was -63.2% (active). `COc1ccc2ncc(C#Cc3cncc(C(=O)Nc4ccc(CN5CCN(C)CC5)c(C(F)(F)F)c4)c3)n2n1` was tested, and the growth was -95.8% (active). In the case of `O=C(CSc1nnc(-c2c[nH]c3ccccc23)n1-c1ccccc1)Nc1ccc(C(=O)/C=C/c2ccc(Br)cc2)cc1`, the growth is reported as 94.4% (inactive). In the case of `O=C1CCC(N2Cc3c(NCc4ccc(-c5ccccc5)cc4)cccc3C2=O)C(=O)N1` (stereo not given), the growth is reported as 67.4% (inactive). With `Cc1ccc(/C=C/C(=O)c2ccc(NC(=O)CSc3nnc(-c4c[nH]c5ccccc45)n3-c3ccccc3)cc2)cc1` the growth was 83.8% (inactive). With `Cc1ccn2c(C(=O)c3ccccc3)cc(-c3cc(-c4ccc(N(C)C)cc4)c(C#N)c(N)n3)c2c1` the growth was 92% (inactive). `CC(=O)c1cc(C(=O)c2ccc3c(c2)NC(=O)CO3)n2ccc3ccccc3c12` was tested, and the growth was 87.8% (inactive). With `C/C(=N\N=C\c1ccc(N(C)C)cc1)c1ccc2c(c1)Nc1ccccc1S2` the growth was 54.4% (inactive). `COc1cc(C2CC(c3ccc(C)cc3)=Nc3c(N)nc(N)nc3N2)ccc1Oc1nc(Nc2ccc(F)cc2)nc(N(C)C)n1` (stereo not given) was tested, and the growth was 29.9% (inactive). With `CN(C)c1ccc(/C=C/c2nc3ccccc3c(=O)n2CC(=O)Nc2ccc(Cl)cc2)cc1` the growth was 68% (inactive). With `O=C(CNc1nc(-c2ccccc2)cs1)Nc1cccc(Cl)c1` the growth was 33.2% (inactive). With `C/C(=C\CC/C=C(\C)CC/C=C(\C)CC[C@@H](O)C(C)(C)O)CC/C=C(\C)CC[C@@H](O)C(C)(C)O` the growth was 31.7% (inactive). For `O=C(CSc1nnc(-c2c[nH]c3ccccc23)n1-c1ccccc1)Nc1ccc(C(=O)/C=C/c2ccccc2Cl)cc1`, the growth was 94.6% (inactive). For `COC1CC(Cn2cc(COc3ccc4ccc(=O)oc4c3)nn2)C(OCc2ccccc2)C(OCc2ccccc2)C1OCc1ccccc1` (stereo not given), the growth was 121% (inactive).
